# Assay results reported in PubChem BioAssay (NCI).
# This is part of a sample that, as a whole, favours compounds with a hit. Of some 79,000 tested, about 15% had one in any assay. Unmarked numbers belong to inactive results. Activity calls are given as the source filed them. No stated cut-off is given here; in the data, active means growth inhibition above about 70%; inactive means the rest.
# Tests used:
# [1] = NCI Yeast Anticancer Drug Screen. Data for the wt2 strain (AID 169); details: S. cerevisiae wt2 strain growth inhibition, hits give high values
# How it was run: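 Against vehicle-treated controls, the growth of yeast exposed to each compound was compared, and the inhibition was recorded.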
# [2] = NCI Yeast Anticancer Drug Screen. Data for the mlh1 strain (AID 171);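 further: 0% = growth of vehicle-treated control cultures of the same strain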; details: S. cerevisiae mlh1 strain growth inhibition, hits give high values
# How it was run: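 Measured: yeast growth. Reference: vehicle-treated controls. Organism: strain with a defined alteration affecting DNA damage repair or cell cycle control, treated with compound.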
# [3] = NCI Yeast Anticancer Drug Screen. Data for the sgs1 strain (AID 173);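 further: 0% = growth of vehicle-only control cultures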; details: S. cerevisiae sgs1 mutant, hits give high values
# How it was run: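 Each compound was added to cultures of the altered yeast strain. Growth was recorded, and inhibition was derived by comparison with vehicle controls.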
# [4] = NCI Yeast Anticancer Drug Screen. Data for the mlh1 rad18 strain (AID 175); details: S. cerevisiae mlh1 rad18 strain growth inhibition, hits give high values
# How it was run: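 Genetically defined yeast (DNA repair-deficient) exposed to compounds; growth inhibition determined relative to vehicle.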
# [5] = NCI Yeast Anticancer Drug Screen. Data for the rad18 strain (AID 177); details: S. cerevisiae rad18 mutant growth inhibition, hits give high values
# How it was run: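 Vehicle-treated cultures served as the baseline for scoring compound-induced growth inhibition in DNA-repair-mutant yeast.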
# [6] = NCI Yeast Anticancer Drug Screen. Data for the rad52 strain (AID 147);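 further: 0% = growth of vehicle-treated control cultures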; details: S. cerevisiae rad52 mutant growth inhibition, hits give high values
# How it was run: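 The repair-mutant yeast strain was incubated with compounds, then growth was read and inhibition derived relative to vehicle.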
# [7] = NCI Yeast Anticancer Drug Screen. Data for the wt1 strain (AID 149);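 further: 0% = growth of vehicle-treated wt1 cultures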; details: S. cerevisiae wt1 strain (SPY 50644) growth inhibition, hits give high values
# How it was run: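 Each compound is tested on wt1 yeast and the loss of growth versus vehicle gives the inhibition value.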
# [8] = NCI Yeast Anticancer Drug Screen. Data for the rad50EPP+ strain (AID 151);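 further: 0% = growth of vehicle-treated control cultures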; details: S. cerevisiae rad50 mutant strain, hits give high values
# How it was run: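 Vehicle-normalised growth inhibition; rad50EPP+ yeast strain, altered in DNA damage repair, compound-treated.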
# [9] = NCI Yeast Anticancer Drug Screen. Data for the mgt1 strain (AID 153); details: S. cerevisiae mgt1 mutant growth inhibition, hits give high values
# How it was run: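 Vehicle-normalized growth inhibition is determined in mgt1 yeast, a strain selected for a defined alteration in DNA repair or cell cycle control.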
# [10] = NCI Yeast Anticancer Drug Screen. Data for the rad50 strain (AID 155);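 further: 0% = growth of vehicle-only cultures of the same strain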; details: S. cerevisiae rad50 strain growth inhibition, hits give high values
# How it was run: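 Vehicle-treated cultures provide the reference for the growth inhibition reported for compound-exposed, repair-deficient yeast.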
# [11] = NCI Yeast Anticancer Drug Screen. Data for the mec2-1 strain (AID 157); details: S. cerevisiae mec2-1 strain, hits give high values
# How it was run: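 Mutant yeast (mec2-1) grown with compound; growth inhibition relative to vehicle control reported.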
# [12] = NCI Yeast Anticancer Drug Screen. Data for the rad14 strain (AID 159);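 further: 0% = growth of vehicle-treated control cultures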; details: S. cerevisiae rad14 strain growth inhibition, hits give high values
# How it was run: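 Inhibition of growth is reported for a repair-deficient yeast mutant following compound treatment, calculated relative to cultures that received vehicle.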
# [13] = NCI Yeast Anticancer Drug Screen. Data for the sgs1 mgt1 strain (AID 161);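 further: 0% = growth of cultures given vehicle only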; details: S. cerevisiae sgs1 mgt1 strain, hits give high values
# How it was run: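 Growth of a repair-deficient yeast mutant was monitored after compound treatment and expressed as inhibition relative to vehicle-treated cultures.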
# [14] = NCI Yeast Anticancer Drug Screen. Data for the CLN2oe strain (AID 163);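 further: 0% = growth of vehicle-only control cultures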; details: S. cerevisiae CLN2oe strain, hits give high values
# How it was run: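 Compounds are applied to yeast harbouring a defined cell-cycle control change; reduced growth compared with vehicle-treated controls gives the value.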
# [15] = NCI Yeast Anticancer Drug Screen. Data for the cln2 rad14 strain (AID 165);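 further: 0% = growth equal to vehicle treated cultures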; details: S. cerevisiae cln2 rad14 strain, hits give high values
# How it was run: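 Readout is yeast growth inhibition versus vehicle-treated controls, using a strain with cln2 and rad14 alterations exposed to compound.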
# [16] = NCI Yeast Anticancer Drug Screen. Data for the bub3 strain (AID 167); details: S. cerevisiae bub3 mutant strain, hits give high values
# How it was run: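 Mutant yeast screening strain plus compound; vehicle-treated cultures serve as the 0% inhibition reference.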
# [17] = at 5.0 µM (retest, dose inferred, filed as 0.5)
# [18] = at 50.0 µM (retest, dose inferred, filed as 5.0)
smiles,measurement,setting,value
CC1=NN(c2cccc(Cl)c2)C(=O)C1,growth inhibition,[1]; at 1.2 µM,-31%
same,growth inhibition,[1]; at 3.7 µM,-28%
same,growth inhibition,[1]; at 11.0 µM,-15%
same,growth inhibition,[1]; at 33.0 µM,8%
same,growth inhibition,[1]; at 100.0 µM,51%
same,growth inhibition,[2]; at 1.2 µM,-13%
same,growth inhibition,[2]; at 3.7 µM,-20%
same,growth inhibition,[2]; at 11.0 µM,-16%
same,growth inhibition,[2]; at 33.0 µM,2%
same,growth inhibition,[2]; at 100.0 µM,56%
same,growth inhibition,[3]; at 1.2 µM,-27%
same,growth inhibition,[3]; at 3.7 µM,-22%
same,growth inhibition,[3]; at 11.0 µM,-11%
same,growth inhibition,[3]; at 33.0 µM,4%
same,growth inhibition,[3]; at 100.0 µM,50%
same,growth inhibition,[4]; [17],73% (active)
same,growth inhibition,[4]; [18],100% (active)
same,growth inhibition,[4]; at 50.0 µM,44%
same,growth inhibition,[5]; at 1.2 µM,-47%
same,growth inhibition,[5]; at 3.7 µM,-34%
same,growth inhibition,[5]; at 11.0 µM,-22%
same,growth inhibition,[5]; at 33.0 µM,-20%
same,growth inhibition,[5]; at 100.0 µM,8%
Nc1ccc2c(c1)C(=O)c1cccc(N)c1C2=O,growth inhibition,[6]; at 1.2 µM,6%
same,growth inhibition,[6]; at 3.7 µM,38%
same,growth inhibition,[6]; at 11.0 µM,89% (active)
same,growth inhibition,[6]; at 33.0 µM,93% (active)
same,growth inhibition,[6]; at 100.0 µM,92% (active)
same,growth inhibition,[7]; at 1.2 µM,-1%
same,growth inhibition,[7]; at 3.7 µM,6%
same,growth inhibition,[7]; at 11.0 µM,24%
same,growth inhibition,[7]; at 33.0 µM,49%
same,growth inhibition,[7]; at 100.0 µM,61%
same,growth inhibition,[8]; at 1.2 µM,9%
same,growth inhibition,[8]; at 3.7 µM,50%
same,growth inhibition,[8]; at 11.0 µM,92% (active)
same,growth inhibition,[8]; at 33.0 µM,97% (active)
same,growth inhibition,[8]; at 100.0 µM,92% (active)
same,growth inhibition,[9]; at 1.2 µM,-1%
same,growth inhibition,[9]; at 3.7 µM,4%
same,growth inhibition,[9]; at 11.0 µM,21%
same,growth inhibition,[9]; at 33.0 µM,63%
same,growth inhibition,[9]; at 100.0 µM,81% (active)
same,growth inhibition,[10]; at 1.2 µM,10%
same,growth inhibition,[10]; at 3.7 µM,45%
same,growth inhibition,[10]; [17],51%
same,growth inhibition,[10]; at 11.0 µM,92% (active)
same,growth inhibition,[10]; at 33.0 µM,95% (active)
same,growth inhibition,[10]; [18],93% (active)
same,growth inhibition,[10]; at 50.0 µM,89.8% (active)
same,growth inhibition,[10]; at 100.0 µM,93% (active)
same,growth inhibition,[11]; at 1.2 µM,4%
same,growth inhibition,[11]; at 3.7 µM,16%
same,growth inhibition,[11]; [17],17%
same,growth inhibition,[11]; at 11.0 µM,38%
same,growth inhibition,[11]; at 33.0 µM,64%
same,growth inhibition,[11]; [18],68%
same,growth inhibition,[11]; at 50.0 µM,53.9%
same,growth inhibition,[11]; at 100.0 µM,82% (active)
same,growth inhibition,[12]; at 1.2 µM,5%
same,growth inhibition,[12]; at 3.7 µM,11%
same,growth inhibition,[12]; at 11.0 µM,29%
same,growth inhibition,[12]; at 33.0 µM,57%
same,growth inhibition,[12]; at 100.0 µM,88% (active)
same,growth inhibition,[13]; [17],-9%
same,growth inhibition,[13]; [18],66%
same,growth inhibition,[13]; at 50.0 µM,42.9%
same,growth inhibition,[14]; at 1.2 µM,-2%
same,growth inhibition,[14]; at 3.7 µM,3%
same,growth inhibition,[14]; at 11.0 µM,19%
same,growth inhibition,[14]; at 33.0 µM,37%
same,growth inhibition,[14]; at 100.0 µM,48%
same,growth inhibition,[15]; [17],8%
same,growth inhibition,[15]; [18],77% (active)
same,growth inhibition,[15]; at 50.0 µM,54.6%
same,growth inhibition,[16]; at 1.2 µM,-1%
same,growth inhibition,[16]; at 3.7 µM,2%
same,growth inhibition,[16]; [17],6%
same,growth inhibition,[16]; at 11.0 µM,25%
same,growth inhibition,[16]; at 33.0 µM,72% (active)
same,growth inhibition,[16]; [18],89% (active)
same,growth inhibition,[16]; at 50.0 µM,57.1%
same,growth inhibition,[16]; at 100.0 µM,87% (active)
same,growth inhibition,[1]; at 1.2 µM,-2%
same,growth inhibition,[1]; at 3.7 µM,11%
same,growth inhibition,[1]; at 11.0 µM,19%
same,growth inhibition,[1]; at 33.0 µM,56%
same,growth inhibition,[1]; at 100.0 µM,72% (active)
same,growth inhibition,[2]; at 1.2 µM,0%
same,growth inhibition,[2]; at 3.7 µM,7%
same,growth inhibition,[2]; at 11.0 µM,32%
same,growth inhibition,[2]; at 33.0 µM,74% (active)
same,growth inhibition,[2]; at 100.0 µM,85% (active)
same,growth inhibition,[3]; at 1.2 µM,-4%
same,growth inhibition,[3]; at 3.7 µM,3%
same,growth inhibition,[3]; at 11.0 µM,37%
same,growth inhibition,[3]; at 33.0 µM,79% (active)
same,growth inhibition,[3]; at 100.0 µM,85% (active)
same,growth inhibition,[4]; [17],18%
same,growth inhibition,[4]; [18],93% (active)
same,growth inhibition,[4]; at 50.0 µM,72.5% (active)
same,growth inhibition,[5]; at 1.2 µM,5%
same,growth inhibition,[5]; at 3.7 µM,39%
same,growth inhibition,[5]; at 11.0 µM,91% (active)
same,growth inhibition,[5]; at 33.0 µM,97% (active)
same,growth inhibition,[5]; at 100.0 µM,93% (active)
